About 13,000 (27%) of roughly 48,000 compounds showed an effect of 50% or more. This is one part of the list.

Results on 104 compounds are retold here after ChEMBL document CHEMBL3988442, “University of Dundee, Small-Polar-MMV Screening Library” (2021).

The assay relates to Wolbachia pipientis. The assay is described as follows: Anti-Wolbachia Cell-Based Screen. Conditions: 5 µM. Type of assay: functional. Also on record: scale not given: in the data most compounds retested in dose-response had high values.
Turning to `OC(CN1CCN(CC(F)F)CC1)c1ccc(Br)cc1` (centres undefined), the “Percent Effect” value was 2.807%. In the case of `Cc1csc(N2CCN(Cc3cnc(C)s3)CC2C)n1` (centres undefined) it was -7.074%; in that of `COCCN(C)C[C@@H]1CN(C(=O)c2cccc(C(F)(F)F)c2)C[C@@H]1CO`, -9.662%; in that of `O=C(NC1CCC1)[C@H]1C[C@@H]2[C@@H](C1)OCCN2CC1CC1.O=C(O)C(F)(F)F`, -6.466%.

Consider `Cc1cccc(N2CCN(C(=O)C3CC4(CCNCC4)CN3)CC2)n1` (centres undefined), for which the “Percent Effect” value is -9.883%. On to `CN(Cc1ccco1)C[C@H]1OC[C@@H]2CCN(Cc3cccnc3)C[C@@H]21.O=C(O)C(F)(F)F.O=C(O)C(F)(F)F.O=C(O)C(F)(F)F`, for which the “Percent Effect” value turned out to be 7.341%. As for `O=C(NC1CC1)NC(c1ccc(F)cc1)C1CC1` (centres undefined), the “Percent Effect” value was determined as -8.198%. On to `CCOCC1CN(C(=O)CC2=CCCCC2)Cc2nnn(C)c21` (centres undefined), for which the “Percent Effect” value is listed as 41.96%.

As to `CN1CCN(C(=O)NC2CCCC2)Cc2cccnc21.O=C(O)C(F)(F)F`, the “Percent Effect” value is -7.276%. As for `O=C1N(Cc2cccc(F)c2F)CCCC1(O)CN1CCCOCC1` (centres undefined), the “Percent Effect” value is -6.352%.

As to `COc1ccc(CN2CCSCC2)c(OC)c1`, the “Percent Effect” value stood at -5.529%.

Regarding `O=C(Nc1ccccc1F)N(CCO)Cc1ccsc1`, the “Percent Effect” value is -6.968%. With `O=c1oc(-c2ccc(F)cc2)nn1CN1CCN(CC2CC2)CC1`, the “Percent Effect” value worked out at 89.16%. For the compound `O=C(CN1CCOC(c2ccc(Cl)s2)C1)NCc1ccco1` (centres undefined), the “Percent Effect” value is on record as 16.69%.

Consider `CN(CC(=O)Nc1ccccc1)C(=O)CN(C)c1ccc(Cl)cn1`, for which the “Percent Effect” value was -3.187%. In the case of `Cn1nc(C2CCN(C(=O)c3cnccn3)C2)cc1CCO` (centres undefined) it was 76.91%; in that of `COCCn1cncc1CN1CCCC(C)(c2ccccc2)C1` (centres undefined), -12.89%; in that of `CN(C)CCC1CCCCN1Cc1cnn(C)c1C1CC1` (centres undefined), -0.7786%. In the case of `O=C(NCC1COCc2c(-c3cccnc3)nnn2C1)c1cccs1.O=C(O)C(F)(F)F` (centres undefined), the “Percent Effect” value is -12.79%. As to `COCc1ccccc1C(=O)NCC(c1c(F)cccc1F)N(C)C` (centres undefined), the “Percent Effect” value is reported as -0.8203%.

For `CCc1ncncc1C(=O)N1CCN(Cc2ccco2)CC1`, the “Percent Effect” value is 2.127%. In the case of `COc1ccc(Cl)cc1NCC(=O)NCCNc1cnccn1` it was 7.849%; in that of `CC(C)C(Sc1nncn1C1CC1)C(=O)NCc1cccnc1` (centres undefined), 102%; in that of `O=C(c1ccco1)N1CCCC(c2cc(C(F)F)n3ncnc3n2)C1` (centres undefined), -11.1%. In the case of `CN(C)c1cc(C(=O)N2CCCN(Cc3nccn3C)CC2)ccn1` it was 107%. As to `O=C(NCCn1cccc1)C(c1ccccc1)N1CCCC1` (centres undefined), the “Percent Effect” value is reported as 123.6%. In the case of `COc1ccc(C(=O)N2CCC(Nc3ccc(C)nn3)CC2)c(F)c1` it was -2.664%; in that of `CCC1CC(=O)NCc2nc3sc(C)cn3c21` (centres undefined), 11.81%.

Regarding `CCCc1cncnc1N1CCC(NCc2ccncc2)CC1`, the “Percent Effect” value turned out to be 5.564%. In the case of `Cc1ncncc1C(=O)N1CCCN(Cc2ncc(Cl)n2C)CC1` it was 13.88%.

`CN(C)CCN1CCN(C)C2(CCN(c3nccs3)CC2)C1=O`: the “Percent Effect” value is -6.968%. In the case of `CCSc1cc(C(=O)NCCC(=O)Nc2ccccn2)ccn1` it was -16.79%; in that of `COc1ccc(-n2ccc(CNCc3ccc(OC)c(O)c3)n2)cc1`, -11.8%; in that of `CC(=O)N1CCC(c2ccnc(Nc3ccc(C)cn3)n2)C1` (centres undefined), 111.1%. Consider `CC(NC(=O)CCc1cccs1)c1nnc2n1CCC2` (centres undefined), for which the “Percent Effect” value was -2.805%.

For the compound `NS(=O)(=O)CCNC(=O)c1cc2cccc(F)c2o1`, the “Percent Effect” value is on record as -1.054%. In the case of `c1cnc(NCCCOC2CCOCC2)nc1` it was 1.156%; in that of `CCc1ccc(CN2CC[C@H]3C[C@H](c4nnc(C)[nH]4)O[C@@H]3C2)o1.O=C(O)C(F)(F)F`, -6.047%.

`Cc1nc(C)n(C2CCCN(C(=O)CCCNc3ncccn3)C2)n1` (centres undefined): the “Percent Effect” value stood at 110%. As for `Cc1ccccc1C(C(=O)N(Cc1cnn(C)c1)CC(C)C)N(C)C` (centres undefined), the “Percent Effect” value is given as -6.978%. In the case of `O=C(O)C(F)(F)F.O=C(O)C(F)(F)F.c1cncc(COCc2nnc3n2CCN(Cc2ccco2)C3)c1` it was -13.62%; in that of `CN1CCC(N2CCC(c3ccccc3C(=O)O)C2)CC1` (centres undefined), 13.56%.

On to `O=S(=O)(N1CCCC1)N1CC(c2ccnc(Nc3ccccn3)n2)C1`, for which the “Percent Effect” value stood at 105.1%. In the case of `CC1CCN(Cn2nc(-c3ccc(F)cc3)oc2=O)CC1` it was 4.807%.

Turning to `CN(C)c1ccc(CN(CCCn2ccnc2)Cc2c[nH]cn2)cc1.O=C(O)CC(O)(CC(=O)O)C(=O)O`, the “Percent Effect” value is listed as -12.92%. In the case of `Cc1cc(=O)c(C(=O)N2CCCCC2c2ccc(F)cc2)c[nH]1` (centres undefined) it was -20.91%; in that of `CCC(Nc1nnnn1-c1ccccc1)C(=O)NC1CCSCC1` (centres undefined), 2.585%.

For `O=C(CCc1ccc(Br)cc1)NCc1nnc[nH]1`, the “Percent Effect” value was -10.7%. As to `O=S(=O)(c1ccccc1)N1CCCCC1c1cc[nH]n1` (centres undefined), the “Percent Effect” value stood at 7.34%.

For the compound `CC(C)C(=O)N1CCCC(c2cc(C(F)F)n3ncnc3n2)C1.Cl` (centres undefined), the “Percent Effect” value was -4.51%.

Turning to `Nc1nc2c(c(NCc3nccs3)n1)CCN(CC1CCCC1)CC2`, the “Percent Effect” value is listed as 99.65%. In the case of `Cc1cc(CN(C)C(=O)C2CCC(=O)N(CC3CCCCC3)C2)n[nH]1` (centres undefined) it was 15.57%; in that of `CCc1nc(CC(=O)NC(C#N)CC)cs1` (centres undefined), -7.062%; in that of `Cc1cnn(CC2CN(CC(=O)N(C)c3nccs3)CCO2)c1` (centres undefined), 4.22%. In the case of `OCC(O)CSCc1cn(-c2ccc(F)c(Cl)c2)nn1` (centres undefined) it was 1.714%. Consider `COc1cc(F)ccc1CC(=O)N1CC[C@H]2C(=O)NCCO[C@H]2C1`, for which the “Percent Effect” value is -55.09%. Take `Cc1ccc(CN2CCn3c(CN4CCN(C)CC4)cnc3C2C)s1.O=C(O)C(F)(F)F.O=C(O)C(F)(F)F.O=C(O)C(F)(F)F` (centres undefined): the “Percent Effect” value came out at 98.84%. Take `COCCNC(=O)c1cc(OC)ccc1Br`: the “Percent Effect” value is recorded as 8.343%. Regarding `CN(C)C[C@]12COC[C@H]1CN(Cc1ccc3c(c1)OCO3)C2.O=C(O)C(F)(F)F.O=C(O)C(F)(F)F`, the “Percent Effect” value came out at 103.2%. In the case of `O=C(O)[C@@]12CN(c3cnccn3)C[C@@H]1CN(C1CCCC1)C2` it was 11.78%; in that of `c1ccc(SCCN2CCN(CCn3cncn3)CC2)cc1`, 8.727%.

`COCCN(C(=O)c1ccn(-c2ccc(OC)cc2)n1)C(C)C(N)=O` (centres undefined): the “Percent Effect” value was determined as 143%. In the case of `CNC(=O)[C@@H]1C[C@@H](N)CN1C1CCN(c2ccccc2F)CC1` it was -6.416%; in that of `Cc1noc([C@@]23CCO[C@@H]2CCN(S(=O)(=O)c2cccnc2)C3)n1`, 103%; in that of `CN(C)CCNC(=O)c1ccc(OC2CCN(C3CCC3)CC2)c(Cl)c1`, -4.706%.

In the case of `CN(C)S(=O)(=O)N1CCC2(CCCN(Cc3ccc(F)cc3)C2=O)C1` (centres undefined), the “Percent Effect” value was found to be -3.561%. In the case of `CN1CCCC(Cc2cc(N(C)C)ncn2)C1` (centres undefined) it was 94.81%; in that of `Cn1nc2c(cc1=O)CN(Cc1coc(-c3cccs3)n1)CC2`, 1.365%; in that of `Cc1nc2n(n1)CC(NCc1nc(C)c(C)o1)CC2` (centres undefined), -8.158%. With `Cc1noc(C)c1CN(C)C(=O)C1(NS(C)(=O)=O)CCCCC1`, the “Percent Effect” value is -10.96%. In the case of `N#CCCN(CC1CCCO1)C(=O)c1ccsc1` (centres undefined) it was 115.2%; in that of `CSCCCN1CCCC(Cn2ccnc2)C1` (centres undefined), 13.29%; in that of `Cc1cccc(CNC(=O)CCc2c(C)nc3cc(O)nn3c2C)n1`, 101.6%. Consider `Cc1cc(C(=O)N(C)Cc2nc(-c3ccccn3)no2)c(C)o1`, for which the “Percent Effect” value is on record as -5.968%.

Take `CC(C)c1ncc2c(n1)CN(CC1CCCCO1)CC2` (centres undefined): the “Percent Effect” value is given as -13.54%. In the case of `CCn1cc(CN2CCCN(C(=O)CCSC)CC2)cn1` it was 96.36%; in that of `CC(C)NC(=O)N1CC(=O)c2sc(NC3CCCCC3)nc2C1`, 121.6%; in that of `CC(C)N(C)S(=O)(=O)N(C)Cc1ccc2c(c1)OCCO2`, 98.7%. Take `OC(CN1CCC(c2ccn[nH]2)CC1)c1ccc(F)cc1F` (centres undefined): the “Percent Effect” value is reported as 102.6%. In the case of `Cc1cc(NC(=O)CNc2cccc(OC(F)F)c2C)n(C)n1` it was -2.043%. In the case of `CC/C=C(/C)C(=O)NCc1ccnc(OC)c1` it was -6.401%; in that of `COCCN1CCc2cc(C(=O)NC(C)C)c(NCC3CC3)nc2CC1.O=C(O)C(F)(F)F.O=C(O)C(F)(F)F`, 103.7%; in that of `O=C(C1CC(=O)N(c2ccccc2Br)C1)N1CCN(CC(F)(F)F)CC1` (centres undefined), 5.588%. In the case of `CCC[C@H]1CN(Cc2ccc(N(C)C)nc2)C[C@@H]1NC(=O)CSC` it was -2.183%; in that of `O=C(c1ccc(F)c(F)c1)N1CCCSCC1CN1CCCC1` (centres undefined), 1.047%.

`CSCc1cc(F)ccc1CNCc1cccnc1`: the “Percent Effect” value worked out at 101.5%. In the case of `Cn1cc(C(=O)N2CCN(c3ccc(F)cc3)CC2)ccc1=O` it was 27.16%; in that of `CN(c1cccnc1N1CCCC1)S(=O)(=O)c1cccs1`, 3.267%. Take `CC(C)NC(=O)N1CCC2(CC(C(=O)NCc3cccnc3)=NO2)C1` (centres undefined): the “Percent Effect” value was -3.064%. Regarding `Cc1ccc(NC2CCN(C(=O)CCc3ccco3)CC2)nn1`, the “Percent Effect” value came out at -2.742%. Consider `CC(=O)N(Cc1ncc(C)o1)C1CCN(Cc2ccccc2F)C1` (centres undefined), for which the “Percent Effect” value is reported as 139.2%.

With `Cc1ccnc(N2CCN(Cc3ccccc3)CC(O)C2)c1` (centres undefined), the “Percent Effect” value turned out to be 10.83%. On to `CN1CCN(CC2CC2)C(=O)c2cnc(N3CCOCC3)nc21`, for which the “Percent Effect” value stood at 128%. Take `c1cc(NCc2cscn2)cc(OCCN2CCCCC2)c1`: the “Percent Effect” value is 8.828%. In the case of `Cc1nc(C)n(CC2CCCN2CC(=O)Nc2nncs2)n1` (centres undefined) it was -3.74%; in that of `Cc1n[nH]c(C2CN(C(=O)c3coc(Br)c3)CCO2)n1` (centres undefined), -34.21%. As to `COc1ccc(-c2nc(CN3CCCC3Cn3cccn3)no2)cc1` (centres undefined), the “Percent Effect” value is 1.848%. `O=C(O)C(F)(F)F.O=C(c1ccccc1)N1CCC[C@]2(C[C@@H](OCc3ccncc3)CO2)C1`: the “Percent Effect” value was found to be 6.805%. In the case of `COCc1ccc(C(=O)N2CCC(Oc3ccccc3)(C(=O)O)CC2)o1` it was -4.026%; in that of `COc1ccc(-c2nc3c([nH]2)CCNC3C(=O)O)c2ccccc12` (centres undefined), -1.412%.

As to `CC(C)c1nccn1C1CCCN(C(=O)c2cn3cccnc3n2)C1` (centres undefined), the “Percent Effect” value was 106.5%. In the case of `COc1ccc([C@@H]2CN(c3cc(OC)nc(N)n3)C[C@H]2N(C)C)cc1` it was -18.13%; in that of `COCC1CCN(C(=O)c2cccc(S(=O)(=O)NC3CCCC3)c2)C1` (centres undefined), 8.028%; in that of `Cc1nn(C)c(Cl)c1C1CCCN1c1ncnc2c1CCC2` (centres undefined), 16.41%.
